Laboratory results as given in PubChem BioAssay AID1159580 (chemical genetic matrix, 2015).
Where “and” joins values, the source holds several entries; their conditions need not be identical. Equal entries are not always repeated. Screen size: about 5,500 compounds; about 2,000 (36%) were called active. About 18% were inconclusive and are not listed. The list shows a part of the results. Values without a mark were called inactive. Cut-off read from the data, not from the text of the source: active = normalized growth mostly below about 0.91 (no sharp cut-off); inconclusive = no clear call, values can overlap the other calls; inactive = mostly above about 0.92.

Assay: chemical genetic growth profiling, strain panel (AID 1159580);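 note: tested at 20 µM; growth read once vehicle control cultures reached saturation at 30 °C; 1 = growth at the plate median or of vehicle wells; lower values mean less growth of the strain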
Settings: S. cerevisiae deletion strains, growth OD

CC(C)CCCC(C)C1CCC2C3=CC[C@H]4C[C@@H](O)CC[C@]4(C)C3CC[C@@]21C (some centres not stated) gave a normalized growth (locus YAL021C, strain ccr4, hits give low values) of 0.965, a normalized growth (locus YAL026C, strain drs2, hits give low values) of 0.965 and a normalized growth (locus YAL030W, strain snc1, hits give low values) of 0.985. For the same compound, the normalized growth (locus YBL061C, strain skt5, hits give low values) was 0.991, the normalized growth (locus YBR009C, strain hhf1, hits give low values) was 1.02 and the normalized growth (locus YBR021W, strain FUR4, hits give low values) was 1.02. For the same compound, the normalized growth (locus YBR023C, strain chs3, hits give low values) was 0.961, the normalized growth (locus YBR171W, strain sec66, hits give low values) was 0.968 and the normalized growth (locus YBR229C, strain ROT2, hits give low values) was 1.02. For the same compound, the normalized growth (locus YBR231C, strain swc5, hits give low values) was 0.967, the normalized growth (locus YBR279W, strain paf1, hits give low values) was 0.991 and the normalized growth (locus YCL011C, strain gbp2, hits give low values) was 0.974. For the same compound, the normalized growth (locus YCL016C, strain dcc1, hits give low values) was 0.979, the normalized growth (locus YCL029C, strain bik1, hits give low values) was 0.994 and the normalized growth (locus YCL061C, strain MRC1, hits give low values) was 0.986. It also gave a normalized growth (locus YCL069W, strain vba3, hits give low values) of 0.989, a normalized growth (locus YCR088W, strain abp1, hits give low values) of 0.983 and a normalized growth (locus YDL005C, strain med2, hits give low values) of 0.997. The normalized growth (locus YDL035C, strain GPR1, hits give low values) was 0.996, the normalized growth (locus YDL040C, strain nat1, hits give low values) was 0.965 and the normalized growth (locus YDL074C, strain BRE1, hits give low values) was 0.965. The normalized growth (locus YDL101C, strain DUN1, hits give low values) was 1.02, the normalized growth (locus YDL185W, strain tfp1, hits give low values) was 1 and the normalized growth (locus YDL192W, strain arf1, hits give low values) was 0.981. For the same compound, the normalized growth (locus YDR001C, strain nth1, hits give low values) was 0.985, the normalized growth (locus YDR069C, strain doa4, hits give low values) was 0.98 and the normalized growth (locus YDR101C, strain arx1, hits give low values) was 0.988. The normalized growth (locus YDR137W, strain rgp1, hits give low values) was 0.823 (active), the normalized growth (locus YDR150W, strain NUM1, hits give low values) was 1.04 and the normalized growth (locus YDR159W, strain sac3, hits give low values) was 1.01. The normalized growth (locus YDR162C, strain NBP2, hits give low values) was 0.958, the normalized growth (locus YDR195W, strain ref2) was 1.03 and the normalized growth (locus YDR297W, strain sur2, hits give low values) was 0.975. The normalized growth (locus YDR318W, strain mcm21, hits give low values) was 1.01, the normalized growth (locus YDR334W, strain swr1, hits give low values) was 0.948 and the normalized growth (locus YDR335W, strain msn5, hits give low values) was 0.967. It also gave a normalized growth (locus YDR388W, hits give low values) of 0.994, a normalized growth (locus YDR392W, strain spt3, hits give low values) of 0.863 and a normalized growth (locus YDR502C, strain sam2, hits give low values) of 0.977. For the same compound, the normalized growth (locus YEL003W, strain gim4, hits give low values) was 0.976, the normalized growth (locus YEL037C, strain rad23, hits give low values) was 0.975 and the normalized growth (locus YEL061C, strain CIN8 (second series), hits give low values) was 0.978. The normalized growth (locus YEL061C, strain CIN8, hits give low values) was 1.01, the normalized growth (locus YER015W, strain faa2, hits give low values) was 0.985 and the normalized growth (locus YER016W, strain bim1, hits give low values) was 0.998. The normalized growth (locus YER110C, hits give low values) was 0.985, the normalized growth (locus YER111C, strain swi4, hits give low values) was 0.977 and the normalized growth (locus YER155C, strain BEM2 (second series), hits give low values) was 0.973. The normalized growth (locus YER155C, strain BEM2, hits give low values) was 1.01, the normalized growth (locus YER167W, strain BCK2, hits give low values) was 1.06 and the normalized growth (locus YFR010W, strain ubp6, hits give low values) was 0.983. The normalized growth (locus YGL078C, strain dbp3, hits give low values) was 0.982, the normalized growth (locus YGL086W, strain mad1, hits give low values) was 0.996 and the normalized growth (locus YGL167C, strain pmr1, hits give low values) was 0.98. The normalized growth (locus YGL173C, strain kem1, hits give low values) was 0.968, the normalized growth (locus YGL227W, strain vid30, hits give low values) was 0.991 and the normalized growth (locus YGL240W, strain doc1, hits give low values) was 0.984. The normalized growth (locus YGL248W, strain PDE1, hits give low values) was 1.03, the normalized growth (locus YGL253W, strain hxk2, hits give low values) was 0.909 (active) and the normalized growth (locus YGR135W, strain pre9, hits give low values) was 0.982. The normalized growth (locus YGR252W, strain gcn5, hits give low values) was 0.944, the normalized growth (locus YHR013C, strain ard1, hits give low values) was 0.957 and the normalized growth (locus YHR027C, strain rpn1, hits give low values) was 0.973. The normalized growth (locus YHR030C, strain SLT2, hits give low values) was 1.01 and 0.993, the normalized growth (locus YHR079C, strain IRE1 (second series), hits give low values) was 1 and the normalized growth (locus YHR079C, strain IRE1, hits give low values) was 1.02. The normalized growth (locus YHR094C, strain hxt1, hits give low values) was 0.988, the normalized growth (locus YHR129C, strain ARP1, hits give low values) was 1.01 and the normalized growth (locus YHR142W, strain chs7, hits give low values) was 0.886. It also gave a normalized growth (locus YHR200W, strain rpn10, hits give low values) of 1.01, a normalized growth (locus YIL066C, strain RNR3, hits give low values) of 1.03 and a normalized growth (locus YIL073C, strain SPO22, hits give low values) of 1.05. It also gave a normalized growth (locus YIL125W, strain kgd1, hits give low values) of 0.999, a normalized growth (locus YIR030C, strain dcg1, hits give low values) of 0.994 and a normalized growth (locus YJL092W, strain hpr5, hits give low values) of 0.976. For the same compound, the normalized growth (locus YJL095W, strain BCK1 (second series), hits give low values) was 0.991, the normalized growth (locus YJL095W, strain BCK1, hits give low values) was 0.946 and 1 and the normalized growth (locus YJL115W, strain asf1, hits give low values) was 0.966. It also gave a normalized growth (locus YJL129C, strain trk1, hits give low values) of 0.905, a normalized growth (locus YJL134W, strain LCB3, hits give low values) of 0.989 and a normalized growth (locus YJL154C, strain vps35, hits give low values) of 0.995. It also gave a normalized growth (locus YJL164C, strain tpk1, hits give low values) of 0.956, a normalized growth (locus YJL166W, strain qcr8, hits give low values) of 0.971 and a normalized growth (locus YJL168C, strain set2, hits give low values) of 0.995. For the same compound, the normalized growth (locus YJL187C, strain SWE1 (second series), hits give low values) was 0.994, the normalized growth (locus YJL187C, strain SWE1, hits give low values) was 0.985 and the normalized growth (locus YJR043C, strain POL32, hits give low values) was 1.05.
